Most compounds without a hit are left out; they make up all but 3.5% or so of the library.
Anthrax LF inh2 = inhibitors of Bacillus anthracis lethal factor protease | P15917 | multiplex microsphere protease cleavage assay, LF | inhibition, % at 10 µM | 0.12% of 360,000 active; further: plate controls were buffer without enzyme for full effect and enzyme alone for no effect
BoNT-F LC inh = BoNT F light chain protease inhibition; Multiplex microsphere protease cleavage assay, flow cytometry; inhibition, % at 10 µM; 0.22% of 360,000 active; in the data active means inhibition above about 35%, passing the limit was not always enough; inconclusive means no clear call, values can overlap the other calls; further: plate controls were buffer without enzyme for full effect and enzyme alone for no effect
BoNT A protease = inhibitors of Botulinum neurotoxin A light chain protease; multiplex microsphere protease substrate cleavage, flow cytometry; inhibition, % at 10 µM; 0.17% of 360,000 active; AID 588499; further: plate controls were buffer without enzyme for full effect and enzyme alone for no effect
Bead autofluor = counter-screen for toxin protease inhibitors: compound fluorescence; compound autofluorescence counterscreen, microsphere flow cytometry; stronger effect = higher value; fluorescence intensity (no concentration beside the values); 3.1% of 360,000 active; AID 624483; in the data active means fluorescence intensity above about 16000; inconclusive means no clear call, values can overlap the other calls
The depositor's hits bear a star; ? = inconclusive. Unless noted, no stated cut-off is given here; in the data, active means inhibition above about 30%; inconclusive means no clear call, values can overlap the other calls; inactive means below that.

SMILES	Anthrax LF inh2	BoNT-F LC inh	BoNT A protease	Bead autofluor
O=C1N=C(N2CCOCC2)SC1=C1CCCCC1	-1	4	1	20921*
CS(=O)(=O)NCCOc1ccc(S(=O)(=O)NCCOc2ccccc2)cc1	-7	-6	-2	4743
COc1cc(Br)c(S(=O)(=O)Nc2c(C)n(C)n(-c3ccccc3)c2=O)cc1OC	2	-4	-1	21059*
O=C(CNCc1ccc(Cl)cc1)Nc1ccc(C(=O)N2CCCCCC2)cc1	-1	-5	0	5863
Cc1cc(C(=O)N2CCCC(C)(C(=O)NS(=O)(=O)C3CC3)C2)nn1C(C)(C)C (centres undefined)	2	1	0	3763
COc1ccc2c(c1)CCc1c(C(=O)Nc3ccc(OC)c(OC)c3)noc1-2	-1	-3	-2	20591*
CCOc1ccc(-c2cc(C(=O)NCCCN3CCN(CC)CC3)c3ccccc3n2)cc1	0	-4	?	21315*
Cc1ccc(S(=O)(=O)N(C)C[C@H]2OCCCC[C@H](C)Oc3ccc(NC(=O)Nc4cccc5ccccc45)cc3C(=O)N([C@@H](C)CO)C[C@H]2C)cc1	-7	-2	0	3479
Cc1cc(C)nc(Nc2n[nH]c(COc3ccc4ccccc4c3)n2)n1	-1	-1	1	22079*
Cc1cn(C(=O)c2ccccc2)c(=S)n1-c1ccc(Cl)cc1	-3	-2	-2	17230*
CC1(C(=O)NS(=O)(=O)c2cccs2)CCN1C(=O)CC1CC1 (centres undefined)	1	-4	0	2824
CCN1CCN(c2nc3ccccc3nc2C(C#N)S(=O)(=O)c2ccc(C)c(C)c2)CC1 (centres undefined)	-1	-2	0	22821*
O=C(NCc1ccccc1)c1ccc(CN2CCOCC2)cc1	-4	-9	0	2419
Cc1ccc(NC(=O)C2CCN(S(C)(=O)=O)CC2)cc1	3	-9	?	22760*
O=C(COC(=O)CCc1ccccc1)Nc1ncc(Cl)cc1Cl	-1	-1	-1	16931*
CC1(C)CC(CC(=O)Nc2ccccn2)C(=O)O1 (centres undefined)	0	-1	-1	23618*
Cc1cc(C)n(-c2nc3ccccc3c(=O)n2OCC(N)=O)n1	-1	-1	0	21858*
O=C(NCCc1ccccn1)C1CC(=O)N(Cc2ccccc2Cl)C1 (centres undefined)	-2	0	?	19830*
COC(=O)c1sccc1NC(=O)c1ccccc1Br	1	-15	-1	4644
COc1cc(/C=C\C(=O)NCc2ccc3[nH]c(C)cc3c2)cc(OC)c1OC	2	11	2	5749
C[C@@H]1CN([C@H](C)CO)C(=O)CCCn2nncc2CO[C@H]1CN(C)Cc1ccc2c(c1)OCO2	-3	-2	0	3622
COC(=O)c1c(N)nc(C)n1-c1ccc(OC)cc1	-4	4	1	3166
Cc1ccc(C(=O)Nc2cccc(C(=O)N3CCOCC3)c2)cc1Cl	2	-6	0	4921
COc1cccc(-c2csc(N3CCN(Cc4ccccc4)CC3)n2)c1	-3	-9	-3	24520*
Cc1cccc(C2=N/C(=C\c3cccs3)C(=O)O2)c1	6	0	1	4541
SMILES	Anthrax LF inh2	BoNT-F LC inh	BoNT A protease	Bead autofluor
CCn1c(=O)cc(SCC(=O)NCCCN2CCC(C)CC2)c2ccccc21	1	-1	0	2605
CN(C)C(=O)CSc1nnc([C@@H](N)Cc2ccccc2)o1	-3	-3	-1	22809*
O=C(CSCC(=O)Nc1cccc2ccccc12)Nc1cccc2ccccc12	2	-10	0	4775
COc1cccc(-c2cnc3c(NC(C)=O)cc(-c4cccc(C(=O)NCCN(C)C)c4)cn23)c1	-10	-11	0	3594
CCCCCCCCN1C(=O)[C@H](CC(=O)N2CCCCC2)C[C@@]2(C(=O)OC)CCCCC=C12	-8	-9	0	4259
COCc1nnc(NC(=O)CSc2ccccc2)s1	0	-1	0	22373*
O=c1[nH]c(CN2CCN(C/C=C/c3ccccc3)CC2)nc2ccccc12	1	-2	?	21675*
CCN(CC)CCN1C(=O)c2oc3ccccc3c(=O)c2C1c1ccc(F)cc1 (centres undefined)	-4	-3	-2	21092*
COC(=O)c1sccc1NC(=O)c1c(C)noc1C	-1	0	0	23485*
C=CCN1C(=O)CS/C1=N/c1nccs1	-2	-6	-6	21993*
N#Cc1c(SCC(=O)Nc2nncs2)sc2c(O)cc(=O)[nH]c12	-1	-4	0	5814
CCN(CC)C(=O)C1=C(C)N(CCCOC)C(=O)C(CC(=O)NC2CCCCC2)C1 (centres undefined)	-2	-2	0	3166
CN1C(=O)NC(c2ccccc2)C2=C1CN(CCc1ccccc1)C2=O (centres undefined)	0	-2	?	20821*
CC1=CC(C)(C)Nc2ccc(OS(=O)(=O)c3ccc(C)cc3)cc21	0	4	5	17799*
C=CCNc1ncnc2c1cnn2-c1ccc(OC)cc1	-4	0	0	16362*
Cc1cc(C(=O)Nc2sc3c(c2C#N)CCCC3)no1	-1	0	0	9715
COC(=O)c1cccc(NC(=O)/C(=C\c2ccccc2)NC(=O)c2ccccc2Cl)c1	-5	-1	0	9655
CCOC(=O)N1CCC(Nc2ncnc3c2cnn3-c2ccccc2)CC1	0	-8	?	26060*
COc1cccc(NC(=O)CN2C(=O)NC(C)(c3ccc(C)cc3)C2=O)c1 (centres undefined)	-5	-7	0	3036
Cn1c2c(c3ccccc31)CCN1CCC[C@]21c1ccccc1	0	-34	5	4827
O=C(NCc1ccccc1)c1cccc(COc2cccc(Cl)c2)c1	-1	14	0	4567
CC(=O)Nc1cccc(OCC(=O)NC(C)c2ccc3ccccc3c2)c1 (centres undefined)	8	-33	-2	4037
Cc1nnc(NC(=O)CCSc2ccccc2)s1	1	-1	0	16606*
CC(=O)Nc1nnc(CCS(=O)(=O)c2ccc(C)cc2)s1	2	-13	-1	4325
COCCn1c(C)cc(C(=O)COC(=O)CCS(=O)(=O)c2ccc(C)cc2)c1C	-5	-12	-4	6959
SMILES	Anthrax LF inh2	BoNT-F LC inh	BoNT A protease	Bead autofluor
O=C(CC1C(=O)NCCN1Cc1cccc(F)c1)NCCCCCN1CCOCC1 (centres undefined)	0	-1	2	4690
COc1ccc(NC(=O)NCc2ccccn2)cc1OC	-16	14	7	19081*
CCOCN(C(=O)Cn1c(CO)nc2ccccc21)c1c(C)cccc1CC	-2	-2	-1	21035*
CC(OC(=O)[C@@H]1CCCN1C(=O)c1cccs1)C(=O)Nc1cccc([N+](=O)[O-])c1 (some centres undefined)	-5	-2	0	3716
COc1ccc(C(=O)Nn2c(SCC(=O)N3CCC(C)CC3)nc3ccccc3c2=O)cc1	0	-5	?	20975*
CCOC(=O)c1sc2nc[nH]c(=O)c2c1C	3	3	0	2413
CCOC(=O)c1sc(NC(=O)CSc2nnc(-c3ccc(OC)cc3)n2CCOC)nc1C	-3	-1	1	22333*
COc1ccccc1NC(=O)c1ccc(CN(c2cc(Cl)ccc2C)S(=O)(=O)c2ccccc2)cc1	-1	-8	0	2323
N#CCCN(CCC#N)C(=O)COc1ccc(Cl)cc1Cl	-7	1	3	18547*
CCN1CCN(C(=O)CCn2c(=O)c3cccn3c3cccnc32)CC1	1	-3	0	6049
CN1CCC(OC(=O)COc2ccc(Br)cc2)CC1	-6	-9	0	3533
CC1CC(=O)c2cnc(Nc3cccc(C(F)(F)F)c3)nc2C1 (centres undefined)	-1	-7	0	2888

Source: PubChem (NMMLSC)
